Measured values reported in PubChem BioAssay (EPA / NIEHS).
Inconclusive results are not listed. Activity calls are given as the source filed them. Rule for the calls: active = hit-call score of the fitted dose curve at least 0.9, where 1 is the maximum; inconclusive = response in the unintended direction; inactive = score below 0.9.

The compounds below were run against Estrogen-related receptor gamma (Homo sapiens) (UniProt P62508) (assay: ATG_ERRg_TRANS: Attagene TRANS-FACTORIAL HepG2 Assay for human Estrogen-Related Receptor gamma (ERRg) (AID 2282977;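 note: hits increase reporter signal over DMSO so potencies reflect activators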)). Conditions: HepG2 Attagene TRANS reporter, ERRg transactivation.
Sequence of Estrogen-related receptor gamma (Homo sapiens) (P62508 whole entry, looked up): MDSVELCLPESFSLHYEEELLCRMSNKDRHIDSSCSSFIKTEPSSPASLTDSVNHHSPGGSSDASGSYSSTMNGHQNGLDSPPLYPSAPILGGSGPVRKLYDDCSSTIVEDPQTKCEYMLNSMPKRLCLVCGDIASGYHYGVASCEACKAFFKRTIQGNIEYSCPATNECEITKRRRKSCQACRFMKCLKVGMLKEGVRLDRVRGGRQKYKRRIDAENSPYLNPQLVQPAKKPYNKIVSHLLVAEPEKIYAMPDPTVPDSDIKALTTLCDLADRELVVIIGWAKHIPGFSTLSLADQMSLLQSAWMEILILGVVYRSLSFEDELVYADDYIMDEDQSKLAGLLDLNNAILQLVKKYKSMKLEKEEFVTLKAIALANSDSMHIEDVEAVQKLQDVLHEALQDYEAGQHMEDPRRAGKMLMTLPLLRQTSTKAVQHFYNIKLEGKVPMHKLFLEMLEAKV
Method: ATG_TRANS is a cell-based, multiplexed-readout assay that uses HepG2, a human liver cell line, with measurements taken at 24 hours after chemical dosing in a 24-well plate.ATG_ERRg_TRANS is one of 30 assay component(s) measured or calculated from the ATG_TRANS assay. It is designed to make measurements of mRNA induction, a form of inducible reporter, as detected with fluorescence intensity signals by Reverse transcription polymerase chain reaction (RT-PCR) and Capillary electrophoresis technology.Data from the assay component ATG_ERRg_TRANS was analyzed into 1 assay endpoint. This assay endpoint, ATG_ERRg_TRANS, was analyzed in the positive analysis fitting direction relative to DMSO as the negative control and baseline of activity. Using a type of inducible reporter, measures of mRNA for gain-of-signal activity can be used to understand the reporter gene at the transcription factor-level as they relate to the gene ESRRG. Furthermore, this assay endpoint can be referred to as a primary readout, because this assay has produced multiple assay endpoints where this one serves a reporter gene function. To generalize the intended target to other relatable targets, this assay endpoint is annotated to the nuclear receptor intended target family, where the subfamily is steroidal.
Human liver HepG2 cells are transiently transfected with multiple reporter transcription units (MRTUs) in 6-well plates using FuGene 6 reagent (Roche; 3 ml FuGene/1 mg DNA). The MRTU constructs are regulated by a cis-regulating element (promoter). […] A major difference between the CIS and TRANS system is that in CIS activities of endogenous TFs are measured, whereas the TRANS assay evaluates changes in activities of exogenous, chimeric NR-Gal4 proteins. […] At the end of 24 hour incubation, total RNA was isolated using TriZol reagent (Invitrogen). The isolated RNA is then reverse-transcribed using oligo(dT) primer and Mo-MLV reverse transcriptase (Invitrogen) with DNAse I (Ambion) treatment for 30 min. The one-tenth of the produced cDNA was amplified by PCR using Taq DNA polymerase (Invitrogen) and two reporter sequence-specific primers. The PCR products were fluorescently labeled by primer extension with 6-arboxyfluorescein (6-FAM) 5'-labeled reporter sequence-specific primer (2 min at 95 C, 20 s at 68 C and 10 min at 72 C) and these products were digested with 5U of HpaI (New England Biolabs) for 2h at 37 C. The fragments were purified using Qiaquick PCR columns (Qiagen), analyzed on an ABI 3130xL genetic analyzer (Applied Biosystems) with peak positions identified by using a set of X-rhodamine (ROX)-labeled MapMarker1000 molecular weight standards (BioVentures). The raw capillary electrophoresis data was processed using Attagraph software (Attagene).

Structure (SMILES) | outcome
C=CCC1=C(C)C(OC(=O)C2C(C=C(C)C)C2(C)C)CC1=O (stereo unspecified) | inactive
CNC(=O)ON=CC(C)(C)SC | inactive
CC(C)(C)c1ccc(CSc2cnn(C(C)(C)C)c(=O)c2Cl)cc1 | inactive
CCNc1nc(Cl)nc(NC(C)C)n1 | inactive
COP(=S)(OC)Oc1nc(Cl)c(Cl)cc1Cl | inactive
CON(C)C(=O)Nc1ccc(Cl)c(Cl)c1 | inactive
COc1nc(NC(C)C)nc(NC(C)C)n1 | inactive
CO/C=C(/C(=O)OC)c1ccccc1Oc1cc(Oc2ccccc2C#N)ncn1 | inactive
CCCCOC(=O)c1ccccc1C(=O)OCCCC | inactive
N#CC(CCc1ccc(Cl)cc1)(Cn1cncn1)c1ccccc1 (stereo unspecified) | inactive
COC(=O)N(OC)c1ccccc1COc1ccn(-c2ccc(Cl)cc2)n1 | inactive
CC1COC(Cn2cncn2)(c2ccc(Oc3ccc(Cl)cc3)cc2Cl)O1 (stereo unspecified) | inactive
CCNc1nc(Cl)nc(NCC)n1 | inactive
COC(=O)C=C(C)OP(=O)(OC)OC | inactive
CC1=C(C(=O)Nc2ccccc2)SCCO1 | inactive
C#CCOS(=O)OC1CCCCC1Oc1ccc(C(C)(C)C)cc1 (stereo unspecified) | inactive

Structure (SMILES) | outcome
O=C(Nc1ccccc1)Nc1ccnc(Cl)c1 | inactive
CCc1nn(C)c(C(=O)NCc2ccc(C(C)(C)C)cc2)c1Cl | inactive
CC(C)C1(C)N=C(c2nc3ccccc3cc2C(=O)O)NC1=O (stereo unspecified) | inactive
COC(=O)C(C)Oc1ccc(Oc2ccc(Cl)cc2Cl)cc1 (stereo unspecified) | inactive
C=CCC1=C(C)[C@@H](OC(=O)[C@@H]2[C@@H](C=C(C)C)C2(C)C)CC1=O | inactive
COc1nc(C)nc(NC(=O)NS(=O)(=O)c2ccccc2CCC(F)(F)F)n1 | inactive
N#Cc1nn(-c2c(Cl)cc(C(F)(F)F)cc2Cl)c(N)c1S(=O)C(F)(F)F (stereo unspecified) | inactive
COC(=O)c1ccccc1C(=O)OC | inactive
COc1ccc(C(c2ccc(OC)cc2)C(Cl)(Cl)Cl)cc1 | inactive
OC(c1ccc(Cl)cc1)(c1cncnc1)c1ccccc1Cl (stereo unspecified) | inactive
CS/C(C)=N/OC(=O)N(C)SN(C)C(=O)O/N=C(\C)SC | inactive
N#Cc1cc(Br)c(O)c(Br)c1 | inactive
CCCCNC(=O)OCC#CI | inactive
COc1nc(C)nc(NC(=O)NS(=O)(=O)c2ccccc2Cl)n1 | inactive
CCCN(CCC)c1c([N+](=O)[O-])cc(S(N)(=O)=O)cc1[N+](=O)[O-] | inactive
